Measured values reported in the supplement of paper PMC10849652.
Targets with a hit are over-represented here; the source holds about 8,800 in all. About 0.5% of all pairs of compound and target were hits. A number with no mark means an inactive call.

Legend:
Assay in all cases: log2 fold change, soluble protein after heating vs DMSO (PISA); higher = thermal stabilisation; K562 lysate, 10 uM; active = over 0.2 and 3.5 SD of the protein, either way, in both replicates (recomputed)
[1] = compound: CCCS(=O)(=O)Nc1ccc(F)c(C(=O)c2c[nH]c3ncc(-c4ccc(Cl)cc4)cc23)c1F [vemurafenib]
Outline: (§1)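 Thermal stability, expressed as log-two fold change relative to solvent controls, is given from duplicates. Crude K562 extract in PBS pH 7.4 with 1 mM MgCl2, at 1 mg/mL protein, was treated with 10 μM compound for 30 min and heated in aliquots for 3 min across 48°C-58°C. After pooling, adjustment to 0.5% NP-40 at 4°C and centrifugation at 21,000xg for 90 min, supernatant protein was measured by TMTpro 16plex LC-MS/MS with channel sums equalised.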

[2] = compound: CCCS(=O)(=O)Nc1ccc(F)c(C(=O)c2c[nH]c3ncc(Cl)cc23)c1F
Outline: as §1

[3] = compound: CCN(CCCOc1ccc2c(Nc3cc(CC(=O)Nc4cccc(F)c4)[nH]n3)ncnc2c1)CCOP(=O)(O)O [barasertib]
Outline: as §1

[4] = compound: CC[C@@H]1C(=O)N(C)c2cnc(Nc3ccc(C(=O)NC4CCN(C)CC4)cc3OC)nc2N1C1CCCC1
Outline: as §1

[5] = compound: CC[C@@H]1C(=O)N(C)c2cnc(Nc3ccc(C(=O)N[C@H]4CC[C@H](N5CCN(CC6CC6)CC5)CC4)cc3OC)nc2N1C(C)C [volasertib]
Outline: as §1

[6] = compound: CCn1c(C(=O)N(C2CC2)C2CC2)cc2c3c(ncn3C)c(Nc3cc(C)n(C)n3)nc21
Outline: as §1

[7] = compound: CCn1cc(-c2ccnc3[nH]c(-c4cccc(CN(C)C)c4)cc23)c(-c2ccc(NC(=O)N(C)C)cc2)n1
Outline: as §1

[8] = compound: CN1CCC(CNc2ccc3ncc(-c4cccc(OC(F)(F)F)c4)n3n2)CC1
Outline: as §1

[9] = compound: CN1CCN(CCOc2cc(OC3CCOCC3)c3c(Nc4c(Cl)ccc5c4OCO5)ncnc3c2)CC1 [saracatinib]
Outline: as §1

[10] = compound: CN1CCN(c2nc(C3=C(c4c[nH]c5ccccc45)C(=O)NC3=O)c3ccccc3n2)CC1 [sotrastaurin]
Outline: as §1

[11] = compound: CN1CC[C@H](c2c(O)cc(O)c3c(=O)cc(-c4ccccc4Cl)oc23)[C@H](O)C1 [alvocidib]
Outline: as §1

[12] = compound: CN1CCc2c(c3ccccc3n2Cc2ccc(C(=O)NO)cc2)C1 [Tubastatin A]
Outline: as §1

[13] = compound: CNC(=O)C1=CC=CC=C1NC2=NC(=NC=C2Cl)NC3=C(C=C(C=C3)N4CCOCC4)OC
Outline: as §1

[14] = compound: CNC(=O)c1ccc(Nc2ncc(C(F)(F)F)c(NCc3nccnc3N(C)S(C)(=O)=O)n2)cc1 [defactinib]
Outline: as §1

[15] = compound: CNc1nc(-c2ccc3c(N)n[nH]c3c2)cc(N2C[C@@H](C(=O)NC3CCCCC3)CC[C@H]2C)n1
Outline: as §1

[16] = compound: COC(=O)N[C@@H](C)CNc1nccc(-c2cn(C(C)C)nc2-c2cc(Cl)cc(NS(C)(=O)=O)c2F)n1 [encorafenib]
Outline: as §1

[17] = compound: COC(=O)[C@H](CCSC)NC(=O)C1=C(C=C(C=C1)NC[C@H](CS)N)C2=CC=CC=C2
Outline: as §1

[18] = compound: COc1cc(Nc2ncc3c(n2)-c2ccc(Cl)cc2C(c2c(F)cccc2OC)=NC3)ccc1C(=O)O [alisertib]
Outline: as §1

[19] = compound: COc1cc2nc(-c3cc(F)ccc3O)nc(N[C@@H]3CNC[C@H]3C(C)(C)O)c2cc1OC
Outline: as §1

[20] = compound: COc1cc2ncnc(Nc3ccc(F)c(Cl)c3)c2cc1OCCCN1CCOCC1 [gefitinib]
Outline: as §1

Chain of UniProt Q9UKP3 (Q9UKP3 whole entry, looked up): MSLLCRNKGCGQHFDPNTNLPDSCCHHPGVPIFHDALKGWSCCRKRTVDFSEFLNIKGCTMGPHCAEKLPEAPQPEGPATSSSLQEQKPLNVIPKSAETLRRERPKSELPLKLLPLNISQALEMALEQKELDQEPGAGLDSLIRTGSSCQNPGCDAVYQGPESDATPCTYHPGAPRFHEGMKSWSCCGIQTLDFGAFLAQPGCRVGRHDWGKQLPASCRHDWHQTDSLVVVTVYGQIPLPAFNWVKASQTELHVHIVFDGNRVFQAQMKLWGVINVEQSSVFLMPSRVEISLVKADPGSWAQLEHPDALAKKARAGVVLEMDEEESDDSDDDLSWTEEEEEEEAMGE
Chain of UniProt Q8IWB1 (Q8IWB1 whole entry, looked up): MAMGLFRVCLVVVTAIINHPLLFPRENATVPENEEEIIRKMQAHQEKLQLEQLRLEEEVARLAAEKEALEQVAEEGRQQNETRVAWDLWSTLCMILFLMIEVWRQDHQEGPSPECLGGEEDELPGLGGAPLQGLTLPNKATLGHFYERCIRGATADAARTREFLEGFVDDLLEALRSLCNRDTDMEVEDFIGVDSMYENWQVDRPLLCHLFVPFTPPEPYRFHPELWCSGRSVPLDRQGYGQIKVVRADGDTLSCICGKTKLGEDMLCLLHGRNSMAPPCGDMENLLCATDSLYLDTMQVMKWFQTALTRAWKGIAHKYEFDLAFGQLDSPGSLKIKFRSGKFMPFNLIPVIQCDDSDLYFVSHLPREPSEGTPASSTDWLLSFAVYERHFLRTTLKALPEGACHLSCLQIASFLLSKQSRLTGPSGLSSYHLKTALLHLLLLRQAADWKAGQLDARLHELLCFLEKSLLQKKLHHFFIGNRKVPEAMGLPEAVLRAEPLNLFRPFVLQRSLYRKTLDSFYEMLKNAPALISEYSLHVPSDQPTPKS
Chain of UniProt Q9NPR9 (Q9NPR9 whole entry, looked up): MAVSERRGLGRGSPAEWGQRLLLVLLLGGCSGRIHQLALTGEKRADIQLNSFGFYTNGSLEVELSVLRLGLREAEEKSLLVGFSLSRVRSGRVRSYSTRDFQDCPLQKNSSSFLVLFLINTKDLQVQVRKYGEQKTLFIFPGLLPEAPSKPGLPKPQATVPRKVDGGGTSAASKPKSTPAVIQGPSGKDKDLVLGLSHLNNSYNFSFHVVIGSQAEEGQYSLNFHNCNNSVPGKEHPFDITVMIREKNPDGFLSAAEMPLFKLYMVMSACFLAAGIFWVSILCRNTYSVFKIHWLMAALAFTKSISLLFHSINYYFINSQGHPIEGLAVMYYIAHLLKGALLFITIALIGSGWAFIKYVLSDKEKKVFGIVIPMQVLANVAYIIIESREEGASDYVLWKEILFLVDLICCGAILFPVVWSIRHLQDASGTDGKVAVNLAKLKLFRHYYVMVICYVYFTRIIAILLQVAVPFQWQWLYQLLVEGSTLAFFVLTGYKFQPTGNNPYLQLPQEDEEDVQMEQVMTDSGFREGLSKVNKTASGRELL
Chain of UniProt Q99795 (Q99795 whole entry, looked up): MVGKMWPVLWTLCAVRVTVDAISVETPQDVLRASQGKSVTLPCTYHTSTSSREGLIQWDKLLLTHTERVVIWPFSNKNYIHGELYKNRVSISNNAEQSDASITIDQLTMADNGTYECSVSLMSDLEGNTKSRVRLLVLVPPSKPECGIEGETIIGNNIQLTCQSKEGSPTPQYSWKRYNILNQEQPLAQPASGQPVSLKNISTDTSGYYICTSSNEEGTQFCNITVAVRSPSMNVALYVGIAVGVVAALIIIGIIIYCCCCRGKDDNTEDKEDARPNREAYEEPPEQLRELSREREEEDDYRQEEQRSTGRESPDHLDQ
Chain of UniProt P22692 (P22692 whole entry, looked up): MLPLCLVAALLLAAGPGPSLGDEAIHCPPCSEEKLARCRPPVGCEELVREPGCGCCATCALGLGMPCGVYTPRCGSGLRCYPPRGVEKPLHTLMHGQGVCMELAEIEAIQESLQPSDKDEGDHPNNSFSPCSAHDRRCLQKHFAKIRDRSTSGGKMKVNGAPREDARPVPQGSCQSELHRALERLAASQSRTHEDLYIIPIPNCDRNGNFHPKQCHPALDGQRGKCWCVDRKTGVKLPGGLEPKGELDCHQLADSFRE
Chain of UniProt Q9H079 (Q9H079 whole entry, looked up): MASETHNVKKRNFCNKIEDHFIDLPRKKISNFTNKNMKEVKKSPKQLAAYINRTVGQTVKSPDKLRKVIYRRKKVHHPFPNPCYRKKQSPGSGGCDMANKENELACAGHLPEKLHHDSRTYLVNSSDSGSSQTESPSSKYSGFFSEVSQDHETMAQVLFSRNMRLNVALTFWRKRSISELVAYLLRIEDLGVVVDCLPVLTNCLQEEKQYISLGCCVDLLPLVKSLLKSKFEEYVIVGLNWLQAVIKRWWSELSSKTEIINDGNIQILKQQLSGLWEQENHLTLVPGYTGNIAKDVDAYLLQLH
Chain of UniProt Q9Y4H2 (Q9Y4H2 whole entry, looked up): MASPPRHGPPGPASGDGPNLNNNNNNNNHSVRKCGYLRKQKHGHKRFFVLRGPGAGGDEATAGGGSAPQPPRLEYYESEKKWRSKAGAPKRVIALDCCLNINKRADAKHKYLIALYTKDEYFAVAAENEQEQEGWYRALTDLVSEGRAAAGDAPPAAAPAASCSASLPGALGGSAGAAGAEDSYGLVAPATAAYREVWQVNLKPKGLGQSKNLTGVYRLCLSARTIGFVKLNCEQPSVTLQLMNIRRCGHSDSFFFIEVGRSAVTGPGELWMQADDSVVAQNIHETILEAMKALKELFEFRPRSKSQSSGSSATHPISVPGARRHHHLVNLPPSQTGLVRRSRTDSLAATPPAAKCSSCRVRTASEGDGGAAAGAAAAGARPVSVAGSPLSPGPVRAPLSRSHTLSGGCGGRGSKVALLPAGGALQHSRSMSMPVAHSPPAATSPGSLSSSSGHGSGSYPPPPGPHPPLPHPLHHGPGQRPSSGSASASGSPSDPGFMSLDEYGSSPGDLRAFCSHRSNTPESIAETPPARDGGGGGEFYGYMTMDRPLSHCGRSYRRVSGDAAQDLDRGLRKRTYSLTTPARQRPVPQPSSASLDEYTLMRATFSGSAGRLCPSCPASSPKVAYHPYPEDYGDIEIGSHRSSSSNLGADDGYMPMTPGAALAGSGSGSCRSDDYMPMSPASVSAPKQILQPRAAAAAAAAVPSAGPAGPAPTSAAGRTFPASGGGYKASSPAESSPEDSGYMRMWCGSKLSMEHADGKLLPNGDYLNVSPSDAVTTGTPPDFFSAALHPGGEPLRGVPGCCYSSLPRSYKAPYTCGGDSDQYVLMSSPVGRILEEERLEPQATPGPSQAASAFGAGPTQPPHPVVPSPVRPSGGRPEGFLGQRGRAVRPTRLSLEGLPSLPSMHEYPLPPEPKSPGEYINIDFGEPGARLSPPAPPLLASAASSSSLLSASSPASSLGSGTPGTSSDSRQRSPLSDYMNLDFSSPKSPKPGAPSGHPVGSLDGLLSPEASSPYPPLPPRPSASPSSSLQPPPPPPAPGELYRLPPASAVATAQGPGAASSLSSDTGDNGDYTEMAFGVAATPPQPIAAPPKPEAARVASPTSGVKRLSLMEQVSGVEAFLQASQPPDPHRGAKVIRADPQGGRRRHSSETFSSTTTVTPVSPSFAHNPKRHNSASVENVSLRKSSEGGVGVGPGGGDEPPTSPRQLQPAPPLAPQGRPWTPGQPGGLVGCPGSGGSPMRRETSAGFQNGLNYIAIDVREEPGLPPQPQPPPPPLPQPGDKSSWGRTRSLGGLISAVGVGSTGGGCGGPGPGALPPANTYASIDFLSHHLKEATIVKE
Chain of UniProt Q6ICG6 (Q6ICG6 whole entry, looked up): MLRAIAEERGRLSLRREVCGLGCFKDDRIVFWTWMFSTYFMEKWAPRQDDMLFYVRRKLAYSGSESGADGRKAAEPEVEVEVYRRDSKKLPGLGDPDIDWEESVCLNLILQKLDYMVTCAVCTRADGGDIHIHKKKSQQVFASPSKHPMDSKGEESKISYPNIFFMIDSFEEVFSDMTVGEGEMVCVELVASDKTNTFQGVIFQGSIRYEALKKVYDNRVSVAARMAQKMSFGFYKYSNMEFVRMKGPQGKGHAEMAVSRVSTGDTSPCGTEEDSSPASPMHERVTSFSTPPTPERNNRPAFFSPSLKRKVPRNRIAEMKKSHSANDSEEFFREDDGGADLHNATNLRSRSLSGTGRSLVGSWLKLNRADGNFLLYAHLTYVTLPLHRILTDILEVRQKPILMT
Chain of UniProt Q9H6K1 (Q9H6K1 whole entry, looked up): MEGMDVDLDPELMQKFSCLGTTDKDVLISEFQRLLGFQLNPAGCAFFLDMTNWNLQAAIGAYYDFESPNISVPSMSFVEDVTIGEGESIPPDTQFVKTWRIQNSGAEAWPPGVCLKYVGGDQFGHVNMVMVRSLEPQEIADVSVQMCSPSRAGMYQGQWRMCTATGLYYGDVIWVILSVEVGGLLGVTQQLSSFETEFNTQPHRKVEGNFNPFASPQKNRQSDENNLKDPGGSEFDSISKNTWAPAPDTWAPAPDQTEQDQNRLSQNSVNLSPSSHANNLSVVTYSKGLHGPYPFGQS

Row | Target | log2 fold change [1] | log2 fold change [2] | log2 fold change [3] | log2 fold change [4] | log2 fold change [5] | log2 fold change [6] | log2 fold change [7] | log2 fold change [8] | log2 fold change [9] | log2 fold change [10] | log2 fold change [11] | log2 fold change [12] | log2 fold change [13] | log2 fold change [14] | log2 fold change [15] | log2 fold change [16] | log2 fold change [17] | log2 fold change [18] | log2 fold change [19] | log2 fold change [20]
1 | GPR108 (UniProt Q9NPR9) | 0.001 | -0.059 | -0.03 | 0.01 | 0.03 | 0.031 | 0.057 | 0.01 | 0.092 | 0.019 | -0.068 | -0.034 | 0.075 | 0 | 0.014 | 0.11 | -0.066 | 0.001 | 0.047 | 0.002
2 | ILRUN (UniProt Q9H6K1) | -0.012 | 0.048 | 0.06 | -0.001 | -0.058 | -0.059 | -0.109 | 0.067 | 0.024 | -0.003 | 0.031 | -0.059 | 0.047 | -0.01 | -0.004 | 0.052 | -0.03 | 0.123 | 0.056 | 0.115
3 | HMGN5 (UniProt Q5JSK9) | – | -0.013 | -0.03 | 0.039 | 0.054 | – | – | – | – | – | – | – | – | – | – | 0.055 | -0.111 | 0.049 | 0.055 | 0.063
4 | IMPDH2 (UniProt H0Y4R1) | -0.047 | 0.114 | 0.134 | 0.195 | 0.001 | -0.1 | 0.059 | 0.129 | 0.043 | 0.116 | -0.12 | -0.554 (active) | – | 0.101 | 0.014 | -0.014 | -0.505 (active) | -0.038 | -0.035 | 0.052
5 | HNRNPUL1 (UniProt M0R247) | – | – | 0.109 | – | – | – | 0.004 | 0.037 | – | – | -0.042 | – | -0.03 | – | – | – | – | – | – | –
6 | GYPA, A0A2R8Y7F9 | – | – | 0.066 | – | – | – | -0.812 | 0.25 | – | – | -0.218 | – | – | – | – | – | – | – | – | –
7 | IGFBP4 (UniProt P22692) | – | -0.171 | -0.281 | – | -0.002 | 0.04 | -0.063 | 0.009 | 0.016 | -0.028 | -0.149 | -0.083 | 0.045 | – | -0.084 | – | – | -0.005 | 0.454 (active) | 0.005
8 | KATNBL1 (UniProt Q9H079) | -0.011 | -0.03 | – | 0.284 | 0.039 | – | -0.105 | 0.055 | -0.068 | -0.004 | -0.106 | – | -0.033 | -0.014 | 0.037 | -0.137 | -0.188 | -0.161 | 0.025 | -0.254
9 | ITPRIP (UniProt Q8IWB1) | – | – | – | – | – | – | – | – | -0.143 | – | – | – | 0.994 (active) | – | -0.268 | – | – | – | – | –
10 | KIAA0930 isoform 2 (UniProt Q6ICG6) | -0.118 | -0.009 | 0.002 | 0.162 | 0.14 | 0.159 | -0.078 | 0.028 | 0.098 | 0.075 | -0.067 | 0.077 | – | 0.03 | -0.118 | -0.089 | -0.032 | 0.073 | 0.013 | -0.063
11 | HSPA8 (UniProt E9PN89) | – | -0.06 | -0.041 | 0.057 | -0.005 | -0.114 | -0.366 | 0.32 | -0.01 | 0.308 | -0.248 | 0.066 | -0.074 | – | -0.075 | 0.088 | 0.035 | 0.11 | 0.013 | 0.076
12 | GPA33 (UniProt Q99795) | -0.038 | -0.014 | -0.047 | -0.011 | 0.081 | -0.032 | -0.925 (active) | 0.612 (active) | -0.005 | – | -0.349 | 0.103 | -0.076 | -0.099 | -0.193 | 0.053 | -0.027 | 0.071 | 0.039 | 0.125
13 | IRS2 (UniProt Q9Y4H2) | – | 0.026 | -0.019 | – | -0.073 | 0.047 | -0.698 | 0.341 | 0.013 | -0.025 | -0.301 | -0.254 | -0.02 | – | 0.275 | – | – | 0.068 | 0.004 | 0.08
14 | ITGB1BP2 (UniProt Q9UKP3) | 0.045 | – | – | -0.07 | – | – | -0.032 | 0.443 | 0.005 | – | -0.116 | – | – | -0.112 | -0.018 | -0.137 | 0.044 | – | – | –
15 | HNRNPL, A0A3B3ITJ4 | – | 0.087 | 0.14 | – | -0.072 | – | – | – | – | – | – | – | – | – | – | – | – | – | 0.032 | –
